Legend:
Assay type in all cases: functional
[1] = target: Solute carrier family 2, facilitated glucose transporter member 1 (Homo sapiens) (UniProt P11166); test: ST_JUDE_LEISH: Cytotoxicity at 2uM final concentration against transgenic Leishmania Mexicana promastigotes LmGLUT1 that are glucose transport deficient and complemented with the human glucose transporter GLUT1. Activity is measured by DNA content using SYBR green in vitro
[2] = target: Hexose transporter 1 (Plasmodium falciparum) (UniProt O97467); test: ST_JUDE_LEISH: Cytotoxicity at 2uM final concentration against transgenic Leishmania Mexicana promastigotes LmPfHT that are glucose transport deficient and complemented with the Plasmodium falciparum hexose transporter. Activity is measured by DNA content using SYBR green in vitro
[3] = target: Glucose transporter (Leishmania mexicana) (UniProt O61059); test: ST_JUDE_LEISH: Cytotoxicity at 2uM final concentration against transgenic Leishmania Mexicana promastigotes LmGT2 that are glucose transport deficient and complemented with the L. Mexicana glucose transporter 2. Activity is measured by DNA content using SYBR green in vitro

Solute carrier family 2, facilitated glucose transporter member 1 (Homo sapiens), sequence (P11166 whole entry): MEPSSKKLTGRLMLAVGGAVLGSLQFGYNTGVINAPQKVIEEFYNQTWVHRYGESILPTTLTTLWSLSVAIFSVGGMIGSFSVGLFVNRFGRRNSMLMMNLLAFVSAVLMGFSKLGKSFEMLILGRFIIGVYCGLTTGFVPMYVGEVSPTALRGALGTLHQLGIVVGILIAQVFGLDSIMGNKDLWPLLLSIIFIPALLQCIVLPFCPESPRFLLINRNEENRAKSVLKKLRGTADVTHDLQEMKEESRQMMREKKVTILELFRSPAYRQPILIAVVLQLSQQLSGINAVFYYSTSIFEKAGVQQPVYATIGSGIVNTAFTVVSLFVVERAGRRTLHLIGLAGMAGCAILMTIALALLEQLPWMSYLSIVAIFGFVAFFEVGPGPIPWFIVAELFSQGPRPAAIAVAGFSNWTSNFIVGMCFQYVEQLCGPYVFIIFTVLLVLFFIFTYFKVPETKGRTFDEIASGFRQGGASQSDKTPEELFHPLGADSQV

Compound `COc1c(C2CCN(CCCCNC(=O)c3ccc(-c4ccc(NC(=O)C(F)(F)F)cc4)cc3)CC2)ccc2c1CCCC2` has an inhibition [1] of 1.22%, an inhibition [2] of 4.26% and an inhibition [3] of 0.3%.

`Oc1ccc(-c2ccccc2)cc1CNC1CCCCC1` showed an inhibition [1] of 2.86%, an inhibition [2] of 0.92% and an inhibition [3] of 2.38%.

In the case of `CCOc1cc(C(=O)NCc2cccc(C(F)(F)F)c2)ccc1-c1nc2cc(Cl)ccc2[nH]1`, the inhibition [1] is reported as 2.15%, the inhibition [2] is reported as 2.24% and the inhibition [3] is reported as 1.82%.

With `CN(Cc1cc(C(F)(F)F)cc(C(F)(F)F)c1)C(=O)C(Cc1ccc(F)cc1)C1CCCNC1` (centres undefined) the inhibition [1] was 6.71%, the inhibition [2] was 4.23% and the inhibition [3] was 6.9%.

Work on `COc1ccc(CN2CCCN(Cc3ccc(C(=O)Nc4ccc(Cl)cc4)cc3)CC2)cc1` yielded an inhibition [1] of 4.35%, an inhibition [2] of 5.51% and an inhibition [3] of 6.65%.

Compound `CN(C)c1ccc2nc(N)nc(N)c2c1Cl` has an inhibition [1] of 3.29%, an inhibition [2] of 3.16% and an inhibition [3] of 3.5%.

For `CC1(C)NC(N)=NC(=N)N1OCCCOc1ccc(N)cc1`, the inhibition [1] was -1.98%, the inhibition [2] was -0.16% and the inhibition [3] was -1.26%.

With `CCCC1N=C(N)N=C(N)N1c1ccc(CC)cc1` (centres undefined) the inhibition [1] was 1.98%, the inhibition [2] was 0.44% and the inhibition [3] was 1.72%.

`Cc1ccccc1C1CCN(C2CCC(NC(=O)c3ccc(-c4ccccn4)s3)CC2)CC1` (centres undefined) gave an inhibition [1] of -4.15%, an inhibition [2] of -2.96% and an inhibition [3] of -1.37%.

For `COC(=O)CNC(c1ccccc1)c1cc(Br)ccc1NC(=O)c1ccccc1Br` (centres undefined), the inhibition [1] was 7.18%, the inhibition [2] was 16.3% and the inhibition [3] was 5.19%.

Compound `OCCCCCCNc1nc(NCc2ccccc2-c2ccc(C(F)(F)F)cc2)nc(N2CCNCC2)n1` has an inhibition [1] of 1.31%, an inhibition [2] of -1.2% and an inhibition [3] of 0.81%.

`Fc1cccc(COc2ccc(Nc3ncnc4sc(C#C[C@H]5CC[C@H](CN6CCOCC6)N5)cc34)cc2Cl)c1` showed an inhibition [1] of 0.36%, an inhibition [2] of -0.26% and an inhibition [3] of -0.26%.

For `CCC(C)CN1C(=O)C(c2ccccc2)(c2ccccc2)N=C1N` (centres undefined), the inhibition [1] was 2.09%, the inhibition [2] was 2.72% and the inhibition [3] was 2.04%.
